Assay [1] in a line: binders of probe aFSTL3 on microarray, primary screen, stem cell growth factor project, biochemical, small-molecule microarray, fluorescence 635/667 (AID 1064).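 Note: measures binding of the biotinylated anti-FSTL3 antibody to printed compounds.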 To be noted: higher = more signal.
Assay [2] can be described thus: binders from COS7 lysate, DM2A8 probe, primary screen, torsin A project, cell lysate, small-molecule microarray, fluorescence 635/667 (AID 1065). To be noted: higher = more signal, COS7 lysate expressing mutant human TOR1A.
The nature of assay [3]: binders of probe aFGF2 on microarray, primary screen, stem cell growth factor project, biochemical, small-molecule microarray, fluorescence 635/667 (AID 1067).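 Note: measures binding of biotinylated aFGF2 protein to printed compounds on slides; z-score merges feature fluorescence and signal-to-noise across triplicate slides.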 To be noted: higher = more signal.
A short description of assay [4]: binders of probe aFGF10 on microarray, primary screen, stem cell growth factor project, biochemical, small-molecule microarray, fluorescence 635/667 (AID 1071).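 Note: score merges 667 nm spot intensity and signal to noise from triplicate slides.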 To be noted: higher = more signal.
The target in assay [5] is Neurogenic locus notch homolog protein 2 (Homo sapiens) (UniProt Q04721). Description: Notch2 binders on small-molecule microarrays, primary screen, biochemical, small-molecule microarray, 635 nm fluorescence, stem cell growth factors (AID 1073). Conditions: Notch2 binding, higher = more signal.
For assay [6], the target named is Pro-neuregulin-1, membrane-bound isoform (Homo sapiens) (UniProt Q02297). Kind of assay: NRG1 binders on small-molecule microarrays, primary screen, psychiatric disease protein project, biochemical, small-molecule microarray, fluorescence 635/667 (AID 1075).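 Note: score combines 667 nm spot fluorescence with signal to noise.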 Conditions: NRG1 binding, 635 nm fluorescence, higher = more signal.
The test system of assay [7] is Neuregulin-1 EGF-like domain. Description: binders of neuregulin-1 EGF-like domain, primary screen, biochemical, small-molecule microarray, 635 nm fluorescence (AID 1081).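 Note: binding of the protein to compounds printed on small-molecule microarray slides.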 To be noted: small-molecule microarray binding, higher = more signal.
Assay [8] can be described thus: FRG1 promoter luciferase signal modulators, primary screen, FRG1 inhibition for FSHD, cell-based, C2C12 myotubes, firefly/Renilla luciferase, luminescence (AID 1084). To be noted: higher = more signal, called active from +8 up or from −8 down.
Assay [9] in a line: binders of probe aFST on microarray, primary screen, stem cell growth factor project, biochemical, small-molecule microarray, fluorescence 635/667 (AID 1086).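 Note: score merges 667 nm fluorescence with signal-to-noise of each printed compound spot.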 Conditions: higher = more signal.
Assay [10] in a line: binders of probe aHhip on microarray, primary screen, stem cell growth factor project, biochemical, small-molecule microarray, fluorescence 635/667 (AID 1087).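 Note: score merges spot fluorescence at 667nm with spot signal to noise ratio.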 Conditions: higher = more signal.
The subject of assay [11] is PRMT1 (protein arginine N-methyltransferase 1). Description: PRMT1 binders on small-molecule microarrays, primary screen, biochemical, small-molecule microarray, 635 nm fluorescence (AID 1088).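 Note: binding of Prmt1 protein to compounds spotted on small-molecule microarray slides.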 Conditions: small-molecule microarray binding, higher = more signal.
A short description of assay [12]: yeast growth modulation, basal conditions, primary screen, YJM789 clinical isolate, OD600, 24 h (AID 1089).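 Note: growth of clinical yeast isolate S. cerevisiae YJM 789 seeded 1000 cells per well; test concentration not given here.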 Conditions: S. cerevisiae YJM789 growth, higher = more signal, called active from +8 up or from −8 down.
A short description of assay [13]: fission yeast growth modulation, primary screen, strain 972, OD600, 24 h, no modulator (AID 1090).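 Note: basal condition with compound alone and no growth modifier present; test concentration not given here.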 Conditions: S. pombe 972 growth, higher = more signal, called active from +8 up or from −8 down.
Assay [14] in a line: S. cerevisiae growth modulation with rapamycin, primary screen, strain BY4716, OD600, 96 h (AID 1091). Note: test concentration not given here. To be noted: higher = more signal, called active from +8 up or from −8 down.
The target in assay [15] is Torsin-1A-interacting protein 2 (Homo sapiens) (UniProt Q8NFQ8). Kind of assay: LULL1 binders on small-molecule microarray, primary screen, cell lysate, human LULL1 lysate, 635/667 nm fluorescence (AID 1092).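 Note: probe is lysate of COS7 cells overexpressing human LULL1; score merges per-feature 667 nm fluorescence with signal-to-noise.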 To be noted: hLULL1 lysate binding, 635 nm fluorescence, higher = more signal.
Assay [16] is described as follows: E. coli growth modulation, two-sided OD650, primary screen, E. coli filamentation project, strain DRC41, 24 h (AID 1093).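 Note: MC1000 strain lacking acrAB efflux and sulA so SOS filamentation is blocked; test concentration not given here.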 To be noted: OD650, 24 h, higher = more signal, called active from +8 up or from −8 down.
The nature of assay [17]: small-molecule microarray binders of probe aLefty2, primary screen, biochemical, biotinylated probe, 635/667 nm fluorescence (AID 1094).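 Note: score merges spot fluorescence near 667 nm with spot signal-to-noise ratio.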 To be noted: higher = more signal.
The test system of assay [18] is Noggin (protein binding on small-molecule microarray). Kind of assay: Noggin binders on small-molecule microarray, primary screen, biochemical, 635/667 nm fluorescence (AID 1095).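 Note: score merges 667 nm feature fluorescence with signal to noise over triplicate slides.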 To be noted: 635 nm fluorescence, higher = more signal.
Assay [19] addresses Neurogenic locus notch homolog protein 3 (Homo sapiens) (UniProt Q9UM47). Description: NOTCH3 binders on small-molecule microarray, primary screen, biochemical, 635/667 nm fluorescence (AID 1096). To be noted: NOTCH3 binding, 635 nm fluorescence, higher = more signal.
Assay [20] can be described thus: small-molecule microarray binders of probe aEGFR, primary screen, biochemical, biotinylated probe, 635/667 nm fluorescence (AID 1097).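 Note: probe is a biotinylated anti-EGFR antibody binding compounds printed on slides; score combines fluorescence near 667 nm and signal to noise of each spot.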 Conditions: higher = more signal.

Calls of active or inactive are those of the source.

Chain of Pro-neuregulin-1, membrane-bound isoform (Homo sapiens) (Q02297 whole entry, looked up, the tested form may be a part, canonical isoform): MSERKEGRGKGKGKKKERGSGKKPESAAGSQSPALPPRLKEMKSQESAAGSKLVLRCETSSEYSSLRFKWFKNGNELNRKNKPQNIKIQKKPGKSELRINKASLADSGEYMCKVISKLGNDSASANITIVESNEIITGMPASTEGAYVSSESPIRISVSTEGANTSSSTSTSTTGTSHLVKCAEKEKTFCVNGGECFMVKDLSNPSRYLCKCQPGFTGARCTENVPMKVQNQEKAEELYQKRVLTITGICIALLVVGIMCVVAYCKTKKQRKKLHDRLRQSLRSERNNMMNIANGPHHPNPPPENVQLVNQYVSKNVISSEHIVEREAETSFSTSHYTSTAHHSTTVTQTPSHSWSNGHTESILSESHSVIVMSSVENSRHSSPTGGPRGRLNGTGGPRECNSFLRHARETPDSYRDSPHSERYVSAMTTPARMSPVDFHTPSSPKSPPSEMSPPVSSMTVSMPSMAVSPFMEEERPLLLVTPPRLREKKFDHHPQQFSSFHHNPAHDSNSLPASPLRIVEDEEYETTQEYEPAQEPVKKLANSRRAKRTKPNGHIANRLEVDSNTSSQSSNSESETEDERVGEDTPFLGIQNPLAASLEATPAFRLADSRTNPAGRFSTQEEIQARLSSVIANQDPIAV
Chain of Neurogenic locus notch homolog protein 2 (Homo sapiens) (Q04721 whole entry, looked up, canonical isoform): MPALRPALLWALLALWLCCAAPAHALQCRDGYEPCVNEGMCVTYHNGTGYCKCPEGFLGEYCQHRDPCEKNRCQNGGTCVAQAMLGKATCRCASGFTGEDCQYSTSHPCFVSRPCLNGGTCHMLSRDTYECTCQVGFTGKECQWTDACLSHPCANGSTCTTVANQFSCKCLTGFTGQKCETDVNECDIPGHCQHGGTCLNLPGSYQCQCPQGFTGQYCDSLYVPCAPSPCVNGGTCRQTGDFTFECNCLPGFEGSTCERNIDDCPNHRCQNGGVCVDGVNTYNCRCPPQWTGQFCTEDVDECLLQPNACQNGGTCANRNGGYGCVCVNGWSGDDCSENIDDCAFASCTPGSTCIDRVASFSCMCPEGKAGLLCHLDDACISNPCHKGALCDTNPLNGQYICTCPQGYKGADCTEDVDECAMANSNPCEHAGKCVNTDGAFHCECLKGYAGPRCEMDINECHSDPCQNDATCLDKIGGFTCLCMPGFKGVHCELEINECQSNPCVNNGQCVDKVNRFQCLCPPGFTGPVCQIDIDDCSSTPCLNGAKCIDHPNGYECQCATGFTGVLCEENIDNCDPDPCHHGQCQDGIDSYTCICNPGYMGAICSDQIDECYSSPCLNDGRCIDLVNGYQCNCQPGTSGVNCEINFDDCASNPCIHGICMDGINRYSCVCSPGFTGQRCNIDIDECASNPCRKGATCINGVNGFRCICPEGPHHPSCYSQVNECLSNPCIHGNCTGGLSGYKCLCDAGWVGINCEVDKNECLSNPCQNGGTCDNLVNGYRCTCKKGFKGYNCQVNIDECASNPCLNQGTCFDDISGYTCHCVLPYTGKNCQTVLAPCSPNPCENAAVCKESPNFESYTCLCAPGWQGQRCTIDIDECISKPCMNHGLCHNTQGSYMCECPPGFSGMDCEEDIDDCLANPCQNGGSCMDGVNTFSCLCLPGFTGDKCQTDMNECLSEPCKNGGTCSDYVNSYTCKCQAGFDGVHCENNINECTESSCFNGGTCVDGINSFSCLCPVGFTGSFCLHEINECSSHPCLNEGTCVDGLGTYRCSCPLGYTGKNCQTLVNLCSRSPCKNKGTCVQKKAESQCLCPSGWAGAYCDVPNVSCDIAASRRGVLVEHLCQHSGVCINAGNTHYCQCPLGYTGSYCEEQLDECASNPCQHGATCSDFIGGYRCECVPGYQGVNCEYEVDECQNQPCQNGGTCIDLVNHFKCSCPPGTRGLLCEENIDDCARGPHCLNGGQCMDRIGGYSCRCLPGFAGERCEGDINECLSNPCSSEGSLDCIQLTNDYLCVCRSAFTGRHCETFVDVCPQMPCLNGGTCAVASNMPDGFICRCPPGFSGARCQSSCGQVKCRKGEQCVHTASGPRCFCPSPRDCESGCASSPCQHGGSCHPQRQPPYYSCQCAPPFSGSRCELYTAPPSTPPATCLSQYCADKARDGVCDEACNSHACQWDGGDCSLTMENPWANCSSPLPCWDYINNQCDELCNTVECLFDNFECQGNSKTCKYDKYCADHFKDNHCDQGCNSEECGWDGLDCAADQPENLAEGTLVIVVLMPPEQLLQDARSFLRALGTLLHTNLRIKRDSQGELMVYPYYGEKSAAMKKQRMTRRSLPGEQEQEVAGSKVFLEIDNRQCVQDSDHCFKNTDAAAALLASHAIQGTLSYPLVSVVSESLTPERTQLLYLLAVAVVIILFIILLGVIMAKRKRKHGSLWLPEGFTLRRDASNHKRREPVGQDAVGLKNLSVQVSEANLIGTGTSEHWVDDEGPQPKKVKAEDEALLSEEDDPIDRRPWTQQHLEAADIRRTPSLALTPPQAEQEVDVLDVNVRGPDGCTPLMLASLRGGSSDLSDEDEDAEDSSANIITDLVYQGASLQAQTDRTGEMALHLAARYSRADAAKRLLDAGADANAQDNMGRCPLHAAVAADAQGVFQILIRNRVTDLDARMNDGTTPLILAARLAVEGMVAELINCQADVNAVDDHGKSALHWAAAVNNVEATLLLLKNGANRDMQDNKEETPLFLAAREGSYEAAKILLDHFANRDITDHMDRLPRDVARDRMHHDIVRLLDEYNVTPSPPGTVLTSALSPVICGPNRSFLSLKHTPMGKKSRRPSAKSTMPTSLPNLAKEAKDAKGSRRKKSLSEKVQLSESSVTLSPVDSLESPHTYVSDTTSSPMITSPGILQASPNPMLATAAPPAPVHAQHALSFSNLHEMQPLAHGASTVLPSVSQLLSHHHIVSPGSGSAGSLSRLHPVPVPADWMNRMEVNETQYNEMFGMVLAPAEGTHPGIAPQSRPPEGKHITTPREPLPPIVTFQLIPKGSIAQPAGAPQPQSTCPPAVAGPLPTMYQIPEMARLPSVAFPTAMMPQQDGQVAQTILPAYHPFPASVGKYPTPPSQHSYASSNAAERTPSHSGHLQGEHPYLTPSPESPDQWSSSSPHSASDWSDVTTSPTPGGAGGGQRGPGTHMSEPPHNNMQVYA
Chain of Torsin-1A-interacting protein 2 (Homo sapiens) (Q8NFQ8 whole entry, looked up): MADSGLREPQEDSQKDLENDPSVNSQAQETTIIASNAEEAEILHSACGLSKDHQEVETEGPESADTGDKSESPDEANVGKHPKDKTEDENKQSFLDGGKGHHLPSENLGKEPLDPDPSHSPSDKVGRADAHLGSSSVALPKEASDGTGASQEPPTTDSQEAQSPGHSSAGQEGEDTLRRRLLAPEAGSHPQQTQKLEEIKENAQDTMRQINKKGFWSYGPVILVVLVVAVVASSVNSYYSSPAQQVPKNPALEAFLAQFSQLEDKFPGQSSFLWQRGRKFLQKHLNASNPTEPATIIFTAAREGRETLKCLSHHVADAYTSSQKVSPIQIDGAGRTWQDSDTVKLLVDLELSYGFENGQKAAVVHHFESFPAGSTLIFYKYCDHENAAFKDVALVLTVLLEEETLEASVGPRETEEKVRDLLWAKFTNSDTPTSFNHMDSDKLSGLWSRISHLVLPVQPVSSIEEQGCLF

On to `C=C(/C(=C/C[C@@H](OC(=O)c1ccncc1)c1cccc(OCCO)c1)c1cc(C(=O)OC)ccc1OC)C(C)C`, for which the composite z-score is -0.295 in assay [1]; 0.679 in [2]; -0.0549 in assay [3]; 0.579 in assay [4]; 0.868 in assay [5]; 0.826 in assay [6]. Moreover, the composite z-score in assay [7] was 0.981; in assay [9], 0.351; in assay [10], -0.0994; in assay [11], 1.33; in [15] it was 1.54; in [17], 0.0233. Moreover, the composite z-score was 0.548 in assay [18], 0.93 in assay [19] and -0.0476 in assay [20]. Also, the z-score in [8] is -1.61 (inactive); in [12] it was -0.117 (inactive); in assay [13], -1.22 (inactive); in assay [14] it was -0.35 (inactive); in [16], 1.03 (inactive).

In the case of `COCCCNC(=O)[C@]1(CCS(=O)(=O)c2ccccc2)N=C(c2ccc(OCCCO)cc2)O[C@@H]1c1ccccc1`, the composite z-score in [1] was -0.0225; in assay [2], 1.05; in [3] it was 0.124; in assay [4], 0.786; in assay [5], 1.57; in assay [6], 2.12. In addition, the composite z-score in assay [7] was 1.22; in assay [9] it was 1.26; in assay [10], -0.166; in assay [11], 1.54; in [15], 3.74; in assay [17], 0.255. In addition, the composite z-score in assay [18] turned out to be 0.712; in assay [19] it was 1.11; in [20], 0.141. Besides, the z-score in assay [8] was -1.91 (inactive); in assay [12] it was -0.575 (inactive); in [13] it was 0.127 (inactive); in assay [14], 0.0389 (inactive); in assay [16], 0.697 (inactive).

As for `C[N+](C)(C)CCCC[C@@H]1NC(=O)[C@@H]2C[C@H](C(=O)NCCCCCNC(=O)CS)[C@H](c3cccc(OCCO)c3)N2C1=O`, the composite z-score in [1] is -0.129; in assay [2], 0.5; in assay [3], 0.0402; in assay [4], 0.294; in [5], 0.151; in [6], 0.634. In addition, the composite z-score in assay [7] was 1.21; in assay [9], -0.0763; in assay [10] it was 0.138; in assay [11] it was 0.749; in [15] it was 0.743; in assay [17], 0.115. Also, the composite z-score was 0.505 in assay [18], -0.296 in assay [19] and 0.0338 in assay [20]. Further, the z-score in assay [8] is -0.669 (inactive); in assay [12], 0.539 (inactive); in [13] it was -0.879 (inactive); in assay [14], 0.378 (inactive); in [16], 0.906 (inactive).

On to `COc1ccccc1CN1C(=O)c2ccccc2[C@](Cc2ccccc2I)(C(=O)NCCN2CCOCC2)[C@@H]1c1ccc(CO)cc1`, for which the composite z-score is -0.291 in [1]; 0.148 in assay [2]; 0.103 in [3]; 0.479 in assay [4]; 1.37 in [5]; 1.39 in [6]. In addition, the composite z-score was 1.3 in assay [7]; 1.08 in [9]; -0.189 in [10]; 1.54 in [11]; 3.27 in assay [15]; -0.0028 in assay [17]. In addition, the composite z-score in assay [18] is 1.12; in assay [19] it was 1.09; in assay [20] it was -0.0502. Further, the z-score in assay [8] was -3.32 (inactive); in assay [12], -2.4 (inactive); in assay [13] it was 0.548 (inactive); in [14], -0.168 (inactive); in assay [16] it was 0.0429 (inactive).

Take `CCC[C@@H]1C[C@@]1(CCC)[C@@H](NC(=O)c1ccco1)c1ccc(Cl)cc1`: the composite z-score in assay [1] is -0.0089; in [2], -0.441; in [3] it was -0.163; in [4], 0.0059; in assay [5], -0.259; in assay [6], -0.656. Moreover, the composite z-score in [7] is -1.26; in assay [9], 0.161; in assay [10] it was -0.313; in [11] it was -1.25; in assay [15], -0.825; in assay [17], -0.149. For the same compound, the composite z-score in assay [18] was -0.174; in assay [19], -0.625; in assay [20], -0.165. Further, the z-score in [8] is -0.632 (inactive); in [12], 0.349 (inactive); in [13] it was -0.0896 (inactive); in [14], 0.194 (inactive); in assay [16], -1.1 (inactive).

The values are drawn from PubChem BioAssay.
